Experimental data: the supplement of paper PMC6897291

Test system: U-2932
Assay: growth inhibition by drug alone (1 - RLU/untreated control) (fraction); higher = stronger inhibition
Details: 177Lu-lilotomab satetraxetan 0 ug/ml
Procedure: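 U-2932 ABC-DLBCL cells were pretreated or not for 18 h with 1 ug/ml 177Lu-lilotomab satetraxetan (600 MBq/mg), washed and seeded (3000 cells/well) on 384-well plates pre-printed with the Selleck Cambridge Cancer Compound library. Viability was read by RealTime-Glo luminescence on days 3-6 after seeding. Effect = 1 - RLU/mean RLU of the 48 untreated no-drug control wells per plate; Bliss score = (M-E)/(1-Fa), with E the expected Bliss-additive effect.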

Compound	growth inhibition by drug alone (10 nM, time (day): 3)	growth inhibition by drug alone (10 nM, time (day): 4)	growth inhibition by drug alone (10 nM, time (day): 5)	growth inhibition by drug alone (10 nM, time (day): 6)	growth inhibition by drug alone (1000 nM, time (day): 3)	growth inhibition by drug alone (1000 nM, time (day): 4)	growth inhibition by drug alone (1000 nM, time (day): 5)	growth inhibition by drug alone (1000 nM, time (day): 6)
COc1cc(C(=O)NC(=S)Nc2cccc(NC(=O)c3ccccc3)c2)cc(OC)c1OC	0.147	0.139	0.0192	-0.0981	0.0988	0.139	0.108	0.0418
CCOc1cc2ncc(C#N)c(Nc3ccc(F)c(Cl)c3)c2cc1NC(=O)/C=C/CN(C)C [Pelitinib (EKB-569)]	-0.0434	-0.0318	-0.0741	-0.211	0.227	0.204	0.154	0.148
Cc1cn(-c2cc(NC(=O)c3ccc(C)c(Nc4nccc(-c5cccnc5)n4)c3)cc(C(F)(F)F)c2)cn1 [Nilotinib (AMN-107)]	0.0488	0.0185	-0.0493	-0.187	-0.0166	0.0185	-0.0481	-0.136
CCc1cncnc1N1CCN(Cc2nc3ccc(C(F)(F)F)cc3[nH]2)CC1	0.0983	0.0884	-0.0751	-0.108	0.0626	0.102	0.0246	-0.253
C[C@H](NC(=O)Cc1cc(F)cc(F)c1)C(=O)N[C@@H]1C(=O)N(C)c2ccccc2-c2ccccc21	-0.0485	-0.0319	-0.0413	0.0451	-0.0641	-0.0187	-0.0724	-0.157
